Tb PYK inh – blocks Trypanosoma brucei pyruvate kinase; Q57TT1; TbPYK enzyme, Kinase-Glo Plus ATP luminescence, 45 min; Potency, µM (series often up to 76.8 µM), usual class: inhibitors; 0.12% of 410,000 active; AID 624173; also: nearly all actives have a fitted effect of over 50% in size
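Readout: single end-point luminescence (Kinase-Glo Plus, 10 min). Reaction conditions were TbPYK/substrate plus 130 uM ADP, 45 min at RT, pH 7.2 TEA buffer. No-enzyme wells served as controls, and data were normalized before concentration-response fitting.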
LmPK inh – LmPK (Leishmania mexicana) enzyme inhibition. 0.37% of 290,000 active. purified LmPK, Kinase-Glo ATP luminescence, 1 h. Potency, µM (highest dose often 57.5 µM), hits mostly inhibitors
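Kinase-Glo luminescence read after 1 h RT reaction of 0.1 nM LmPK with 0.5 mM PEP and 0.1 mM ADP. Activity scaled between uninhibited and enzyme-free controls.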
FBPA Giardia inh – inhibitors of Giardia lamblia fructose-1,6-bisphosphate aldolase | 0.71% of 290,000 active | Potency, µM (top dose mostly 59.6 µM), usual class: inhibitors | purified Giardia FBPA | AID 2451 | A8B2U2; also: nearly all actives have a fitted effect of over 55% in size
Target sequence (A8B2U2 whole entry, looked up): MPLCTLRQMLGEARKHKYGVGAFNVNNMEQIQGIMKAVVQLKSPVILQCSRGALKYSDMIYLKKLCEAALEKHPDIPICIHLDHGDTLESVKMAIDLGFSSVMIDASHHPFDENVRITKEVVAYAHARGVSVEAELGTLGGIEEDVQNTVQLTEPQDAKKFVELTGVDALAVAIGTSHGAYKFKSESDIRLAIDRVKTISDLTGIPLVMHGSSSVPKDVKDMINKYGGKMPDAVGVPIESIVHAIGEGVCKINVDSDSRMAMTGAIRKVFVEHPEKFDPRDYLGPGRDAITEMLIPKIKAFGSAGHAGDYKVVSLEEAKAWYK
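Giardia FBPA (40 nM reagent) was preincubated 10 min at RT with compound (up to 57.5 uM final), then substrate plus GAPDH/TPI/NAD/arsenate coupling system with diaphorase/resazurin was added; resorufin fluorescence (525/598 nm) was read after 20 min.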
CHX counter – counter-screen for Shiga toxin inhibitors: cycloheximide protein synthesis inhibition. cell reporter, cycloheximide protein synthesis inhibition counterscreen. max response, %. 12% of 300,000 active. AID 2314; in the data active = max response mostly above about 13%, no sharp cut-off; inactive = mostly below about 14%; also: read at 38.3 µM for the half of the compounds with a filed dose
Shiga toxin inh – blocks Shiga toxin action in Vero cells; Vero cells, Shiga toxin protein synthesis inhibition reporter; inhibition, % at 38.7 µM; 9.2% of 290,000 active; AID 2315; in the data active = inhibition mostly above about 28%, no sharp cut-off; inactive = mostly below about 43%
RE007 growth inh – less growth of the S. pombe RE007 Vpr strain; AID 651644; 0.21% of 360,000 active; Potency, µM (highest dose often 92.2 µM), actives largely listed as inhibitors; S. pombe RE007 Vpr strain, BacTiter-Glo ATP luminescence, 24 h; active = well fitted falling curve with a large enough effect; inconclusive = small, poorly fitted or top-dose-only effect; inactive = no such curve, though single readings can be large or run the other way; also: nearly all actives have a fitted effect of over 50% in size
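Fission yeast strain RE007, carrying one chromosomally integrated HIV-1 vpr copy, was seeded at OD 0.01 in PMG+AL medium with 23 nL pinned compound. After 24 h at 30 °C and 99% humidity, viability was read by BacTiter-Glo luminescence.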
A number is an active result; – = inactive; ? = inconclusive; · = not tested or not shown. The sample as a whole holds a higher share of hits than the screen did. Unless noted, calls follow the shape of the dose curve; as a rule, active = well fitted curve in the direction sought with a large enough effect; inconclusive = small, poorly fitted or top-dose-only effect, or another doubt; inactive = no such curve, though single readings can be large; an effect the other way counts as inactive or inconclusive.

SMILES | Tb PYK inh | LmPK inh | FBPA Giardia inh | CHX counter | Shiga toxin inh | RE007 growth inh
Cc1ccc(C)c(C(=O)CSc2nc3cc(C(=O)NC4CCCC4)ccc3c(=O)n2CC2CCCO2)c1 (configuration not stated) | – | · | · | · | · | ·
Cc1ccc(-n2nc(C(=O)N(C)c3ccccc3Cl)c3c4ccccc4n(C)c3c2=O)cc1 | – | · | · | · | · | ·
CCOc1ccc(-n2nc(CO)c(C(=O)NCc3ccccn3)n2)cc1 | – | · | · | · | · | ·
CC(=O)Nc1ccc(-n2c(C)ccc2-c2ccccc2)cc1 | – | – | – | – | – | –
COc1ccccc1OCc1ccc(C(=O)N(C)C)o1 | – | – | – | 25 | – | –
Cc1csc2nc(-c3cccc(NC(=O)c4cccc(F)c4)c3)cn12 | – | · | · | · | · | ·
COc1ccccc1C(=O)NNC(=O)c1ccccc1F | – | – | – | 47 | 58 | –
CSc1ccc(/C=N/n2nnnc2N)cc1 | – | – | – | 27 | – | –
CS(=O)(=O)N(CC(=O)NC1CC2CCC1C2)c1ccc(Oc2ccccc2)cc1 (configuration not stated) | – | – | – | 15 | – | –
COc1ccc(CNC(=O)c2cnc(N(C)C)nc2)cc1 | – | · | · | · | · | ·
Cc1cc(C)n(-c2ccc(C(=O)Nc3ccc4c(c3)OCO4)cc2)n1 | – | – | – | – | – | –
O=c1c(-c2ccc3c(c2)OCCO3)coc2cc(OC3OC(CO)C(O)C(O)C3O)ccc12 (configuration not stated) | – | – | – | 40 | 54 | –
Cc1noc(C)c1S(=O)(=O)N(CC(=O)NCc1ccccc1Cl)c1ccc(C(C)C)cc1 | – | · | · | · | · | ·
Cc1ccc(C2=NN(C(=O)CSc3nc4ncc(Cl)cc4[nH]3)C(c3ccco3)C2)cc1 (configuration not stated) | – | – | – | 14 | – | –
COc1cc(/C=C/c2ccc3cccc(O)c3n2)c(Br)cc1O | · | – | – | 40 | 93 | ·
O=C(N/N=C/c1ccc2cccc(OCc3ccccc3)c2n1)c1ccc(Br)cc1 | – | – | – | 18.0 | – | –
NC(=O)N/N=C/c1cccc(C(F)(F)F)c1 | – | – | – | – | – | –
O=C(O)Cn1c(-c2ccccn2)nc2ccccc21 | – | – | – | 31.5 | 46.0 | –
O=C1CN(c2ccccc2)C(=O)N1 | – | – | – | – | – | –
Cc1cc(N2CCC(C)CC2)nc(SCC(=O)c2ccccc2)n1 | – | – | – | 13 | 29 | –
COc1ccc(N(C)S(=O)(=O)c2cccc(C(=O)NC3CCC(C)CC3)c2)cc1 (configuration not stated) | – | – | – | 16 | – | –
COC(=O)N[C@@H](c1ccc(Br)cc1)C(C(=O)OC)C(=O)OC | · | · | – | · | · | ·
N#CC1=C(N)NC(SCC(=O)c2ccccc2)=C(C#N)C12CCCC2 | – | – | – | 40 | 67 | –
COc1cc(CN(C(=O)c2oc3ccccc3c2C)C2CCS(=O)(=O)C2)cc(OC)c1OC (configuration not stated) | – | · | · | · | · | ·
CCOC(=O)c1c(N)sc(C(=O)OCCOC)c1C | – | – | – | 35 | 59 | –
SMILES | Tb PYK inh | LmPK inh | FBPA Giardia inh | CHX counter | Shiga toxin inh | RE007 growth inh
Cc1cc(C)c(NC(=S)N(C)C)cc1C | – | – | – | – | – | –
COc1ccco1 | · | · | – | – | – | ·
CCOC(CNC(=O)Cn1nc(C)c2ccccc21)OCC | – | – | – | – | – | –
Cc1ccc(S(=O)(=O)N2C[C@]3(O)C[C@@H]4C(=O)N(c5ccccc5)C(=O)[C@@H]4C[C@]3(OC(=O)Nc3c(C)noc3C)C2)cc1 | – | · | · | · | · | –
CN(C)c1ccnc(-c2ccccc2C(F)(F)F)n1 | · | · | – | · | · | ·
COCC(C)NC(=O)c1noc2c1CCc1cc(OC)ccc1-2 (configuration not stated) | – | – | – | 33 | 83 | –
Cc1ccc(C(=O)C(C)OC(=O)c2ccccc2[N+](=O)[O-])cc1 (configuration not stated) | – | – | – | 50.1 | 71.0 | –
Cc1ccc2cc(C3CC(c4ccco4)=NN3S(=O)(=O)c3ccccc3)c(Cl)nc2c1 (configuration not stated) | – | – | – | – | – | –

High-throughput results (PubChem BioAssay)
